Counter-ions that a name gives are not always drawn. ± gives the standard deviation of the averaged measurements.

The values that follow come from the supplement of paper PMC6658780.

Assay [1] deals with Klebsiella pneumoniae KPC-119. The assay is described as follows: percent growth inhibition of drug alone vs DMSO control; higher = more growth inhibition. Conditions: antibiotic (0.125x MIC): none (0.1% DMSO).
In assay [2] the test system is Klebsiella pneumoniae KPC-119. The assay is described as follows: percent growth inhibition of drug + antibiotic vs DMSO control; higher = more growth inhibition.
The test system of assay [3] is Escherichia coli ATCC BAA-2469. Described as above. The method, then:
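Prestwick drugs tested at 20 uM and 7 uM with an antibiotic at 0.125x MIC (16 mg/L when MIC >128 mg/L) against E. coli ATCC BAA-2469 (NDM-1) in CAMHB, 384-well plates, duplicate runs. Percent growth inhibition was computed from OD600 (24 h minus 0 h) relative to DMSO wells. Drug + DMSO-only wells are also given. […]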

Assay [4] deals with Klebsiella pneumoniae NCTC-13439. The assay is described as follows: percent growth inhibition of drug alone vs DMSO control; higher = more growth inhibition. The note with it: antibiotic (0.125x MIC): none (0.1% DMSO).
Assay [5] shares this test system. The assay can be described thus: percent growth inhibition of drug + antibiotic vs DMSO control; higher = more growth inhibition.
The mark [6] stands for this setting: antibiotic (0.125x MIC): gentamicin, 7 µM.
The mark [7] stands for this setting: antibiotic (0.125x MIC): ciprofloxacin, 7 µM.
Where [8] appears, read: antibiotic (0.125x MIC): ciprofloxacin, 20 µM.
Setting [9] is: antibiotic (0.125x MIC): gentamicin, 20 µM.
[10] abbreviates: antibiotic (0.125x MIC): tigecycline, 7 µM.
Where [11] appears, read: antibiotic (0.125x MIC): tigecycline, 20 µM.
[12] abbreviates: antibiotic (0.125x MIC): colistin, 7 µM.
Setting [13] is: antibiotic (0.125x MIC): colistin, 20 µM.
Setting [14] is: antibiotic (0.125x MIC): meropenem, 20 µM.

On to `CO[C@@]1(NC(=O)CSCC#N)C(=O)N2C(C(=O)O)=C(CSc3nnnn3C)CS[C@@H]21` [Cefmetazole sodium salt], for which the “percent growth inhibition of drug alone” value was determined as 2.72 ± 1.2% in assay [1] (7 µM) and 32.6 ± 2.3% in assay [1] (20 µM). For the same compound, the percent growth inhibition in assay [2] (setting [6]) came to 3.52 ± 6.6%.

In the case of `OC(CCN1CCCC1)(c1ccccc1)C1CCCCC1` (configuration not stated) [Procyclidine hydrochloride], the values for the percent growth inhibition in assay [3] (setting [7]) and in assay [3] (setting [8]) were 10.9 ± 16% and 8.13 ± 9.2%, respectively.

In the case of `CC(=O)c1ccc2c(c1)N(CCCN1CCC(CCO)CC1)c1ccccc1S2` [Piperacetazine], the percent growth inhibition in assay [3] (setting [6]) was 2.86 ± 2.4%.

In the case of `CN[C@@H]1[C@@H](O[C@H]2O[C@H](CO)[C@@H](N)[C@H](O)[C@H]2O)OC2C[C@@H](N)[C@@H](O[C@H]3[C@H](O)[C@@H](O)[C@H](N)C[C@@H]3N)OC2[C@@H]1O` (some centres not stated) [Apramycin], the “percent growth inhibition of drug alone” value in assay [1] (7 µM) amounted to 4.95 ± 5.6%; in assay [1] (20 µM) it was 52.9 ± 1.4%; in assay [4] (7 µM), 4.78 ± 15%; in assay [4] (20 µM), 88 ± 17%. Moreover, the percent growth inhibition in assay [2] (setting [6]) worked out at 27.9 ± 0.46%; in assay [2] (setting [9]), 99.968 ± 0.004%; in assay [5] (setting [10]), 35.7 ± 13%; in assay [5] (setting [11]), 100 ± 0.19%.

For `COc1cc(NS(=O)(=O)c2ccc(N)cc2)nc(OC)n1` [Sulfadimethoxine], in assay [3] (setting [6]), the percent growth inhibition amounted to 1.55 ± 1.5%.

Consider `CC(C)Nc1cccnc1N1CCN(C(=O)c2cc3cc(NS(C)(=O)=O)ccc3[nH]2)CC1` [Delavirdine], for which the “percent growth inhibition of drug alone” value in assay [1] (7 µM) is -0.164 ± 2.9%; in assay [1] (20 µM), -1.86 ± 1%. Moreover, the percent growth inhibition in assay [2] (setting [12]) was -6.39 ± 0.99%.

As for `Cc1cccc(C)c1NC(=O)C1CCCCN1C` (configuration not stated) [Mepivacaine hydrochloride], the percent growth inhibition in assay [3] (setting [9]) was 1.04 ± 3.1%.

For the compound `CC(=O)OC[C@H]1O[C@@H]([S-])[C@H](OC(C)=O)[C@@H](OC(C)=O)[C@@H]1OC(C)=O.CCP(CC)CC.[Au+]` [Auranofin], the “percent growth inhibition of drug alone” value in assay [1] (7 µM) came out at 10 ± 0.89%; in assay [1] (20 µM), 50.22 ± 0.3%; in assay [4] (7 µM), 9.98 ± 8.3%; in assay [4] (20 µM), 22.6 ± 13%. The percent growth inhibition in assay [2] (setting [12]) was 101 ± 3.5%; in assay [2] (setting [13]), 96.14 ± 0.42%; in assay [2] (setting [6]), 33.2 ± 9.4%; in assay [2] (setting [9]), 99.78 ± 0.2%; in assay [2] (antibiotic (0.125x MIC): meropenem, 7 µM), 98.3 ± 1.4%; in assay [2] (setting [14]), 99.5 ± 0.13%. Moreover, the percent growth inhibition in assay [5] (setting [7]) amounted to 10.8 ± 5.5%.

As to `CCC[C@@H]1C[C@@H](C(=O)N[C@@H]([C@H]2O[C@H](SC)[C@H](O)[C@@H](O)[C@H]2O)[C@H](C)Cl)N(C)C1` [Clindamycin hydrochloride], the “percent growth inhibition of drug alone” value in assay [1] (7 µM) came to 12 ± 1.4%; in assay [1] (20 µM), 28.5 ± 0.74%. Also, the percent growth inhibition in assay [2] (setting [12]) was determined as 44.3 ± 4.1%.

For the compound `CC[C@H]1OC(=O)[C@H](C)[C@@H](O[C@H]2C[C@@](C)(OC)[C@@H](O)[C@H](C)O2)[C@H](C)[C@@H](O[C@@H]2O[C@H](C)C[C@H](N(C)C)[C@H]2O)[C@](C)(O)C[C@@H](C)CN(C)[C@H](C)[C@@H](O)[C@]1(C)O` [Azithromycin], the “percent growth inhibition of drug alone” value in assay [1] (7 µM) is 5.21 ± 1.8%; in assay [1] (20 µM), 21.1 ± 1%; in assay [4] (7 µM), 55.2 ± 6.6%; in assay [4] (20 µM) it was 74.4 ± 19%. The percent growth inhibition in assay [2] (setting [12]) turned out to be 40.9 ± 12%; in assay [2] (setting [13]), 98.78 ± 0.7%; in assay [5] (setting [7]), 44.5 ± 5.6%; in assay [5] (setting [8]), 99.666 ± 0.042%; in assay [5] (setting [10]), 64.2 ± 2.8%.

As for `COc1cc(C(=O)NCc2ccc(OCCN(C)C)cc2)cc(OC)c1OC` [Trimethobenzamide hydrochloride], in assay [3] (setting [6]), the percent growth inhibition turned out to be 0.833 ± 1.4%.

As for `Cn1c(=O)c2c(ncn2C)n(C)c1=O` [Caffeine], the percent growth inhibition in assay [3] (setting [6]) is 1.53 ± 7.1%.

As to `CO[C@H]1/C=C/O[C@@]2(C)Oc3c(C)c(O)c4c(O)c(c5c(nc6cc(C)ccn65)c4c3C2=O)NC(=O)/C(C)=C\C=C\[C@H](C)[C@H](O)[C@@H](C)[C@@H](O)[C@@H](C)[C@H](OC(C)=O)[C@@H]1C` [Rifaximin], the “percent growth inhibition of drug alone” value was 18.5 ± 1.3% in assay [1] (7 µM), 71.9 ± 2.4% in assay [1] (20 µM), 1.28 ± 0.063% in assay [4] (7 µM) and 17.5 ± 13% in assay [4] (20 µM). For the same compound, the percent growth inhibition was 99.23 ± 0.84% in assay [2] (setting [12]); -1.2 ± 3.8% in assay [5] (setting [7]); 50.5 ± 1.9% in assay [5] (setting [8]); 7.05 ± 5.2% in assay [5] (setting [10]); 50.7 ± 4% in assay [5] (setting [11]).

Turning to `CO[C@H]1/C=C/O[C@@]2(C)Oc3c(C)c(O)c4c(O)c(c(/C=N/N5CCN(C6CCCC6)CC5)c(O)c4c3C2=O)NC(=O)/C(C)=C\C=C\[C@H](C)[C@H](O)[C@@H](C)[C@@H](O)[C@@H](C)[C@H](OC(C)=O)[C@@H]1C` [Rifapentine], the “percent growth inhibition of drug alone” value in assay [1] (7 µM) amounted to 2.17 ± 1.7%; in assay [1] (20 µM), 34.82 ± 0.22%; in assay [4] (7 µM), 6.76 ± 7.4%; in assay [4] (20 µM), 11.1 ± 17%. The percent growth inhibition in assay [2] (setting [13]) turned out to be 93.01 ± 0.93%; in assay [2] (setting [6]), 4.75 ± 13%; in assay [5] (setting [10]) it was 14.7 ± 5.3%; in assay [5] (setting [11]), 42.9 ± 12%.

As to `OCCOCCN1CCN(C2=Nc3ccccc3Sc3ccccc32)CC1` [Quetiapine hemifumarate], the “percent growth inhibition of drug alone” value in assay [1] (7 µM) is -3.12 ± 4%; in assay [1] (20 µM) it was -3.25 ± 2.9%; in assay [4] (7 µM), -15.6 ± 19%; in assay [4] (20 µM), -5.29 ± 6.1%. Moreover, the values for the percent growth inhibition in assay [2] (setting [13]), in assay [5] (setting [10]) and in assay [5] (setting [11]) were -8.06 ± 1.8%, -9.2 ± 16% and -7.45 ± 10%, respectively.

Take `CO[C@H]1/C=C/O[C@@]2(C)Oc3c(C)c(O)c4c(c3C2=O)C2=NC3(CCN(CC(C)C)CC3)NC2=C(NC(=O)/C(C)=C\C=C\[C@H](C)[C@H](O)[C@@H](C)[C@@H](O)[C@@H](C)[C@H](OC(C)=O)[C@@H]1C)C4=O` [Rifabutin]: the results for the “percent growth inhibition of drug alone” value in assay [1] (7 µM), in assay [1] (20 µM) and in assay [4] (7 µM) were 8.64 ± 2.6%, 73.8 ± 3.7% and 5.74 ± 2.1%, respectively. The percent growth inhibition in assay [2] (setting [12]) was found to be 97.8 ± 1.9%; in assay [2] (setting [13]), 98.1 ± 2.2%; in assay [2] (setting [6]), 41.8 ± 7%; in assay [2] (setting [9]), 99.4 ± 0.45%; in assay [2] (setting [14]) it was 99.645 ± 0.017%; in assay [5] (setting [7]), 21.5 ± 7.5%. In assay [5] (setting [11]), the percent growth inhibition is 30.9 ± 7.2%.

In the case of `CN(C)c1ccc(O)c2c1C[C@H]1C[C@H]3[C@H](N(C)C)C(O)=C(C(N)=O)C(=O)[C@@]3(O)C(O)=C1C2=O` [Minocycline hydrochloride], the “percent growth inhibition of drug alone” value in assay [1] (7 µM) stood at 10.9 ± 1.6%; in assay [1] (20 µM), 52.8 ± 2.3%; in assay [4] (7 µM), 3.05 ± 3.2%; in assay [4] (20 µM) it was 6.86 ± 3.9%. Also, the percent growth inhibition in assay [2] (setting [12]) was 97.33 ± 0.15%; in assay [2] (setting [13]), 97.8 ± 1.9%; in assay [2] (setting [6]), 6.41 ± 2.8%; in assay [2] (setting [9]) it was 95.3 ± 1.8%; in assay [5] (setting [10]) it was -1.9 ± 6.7%; in assay [5] (setting [11]), 49.8 ± 7.5%.

As for `Clc1ccc(CCC(Cn2ccnc2)Sc2c(Cl)cccc2Cl)cc1` (configuration not stated) [Butoconazole nitrate], the “percent growth inhibition of drug alone” value in assay [1] (7 µM) was -1.2 ± 2.2%; in assay [1] (20 µM), 2.34 ± 3.2%. Besides, in assay [2] (setting [13]), the percent growth inhibition stood at 6.76 ± 0.1%.

Take `C=C1c2c(Cl)ccc(O)c2C(=O)C2=C(O)[C@]3(O)C(=O)C(C(N)=O)=C(O)[C@@H](N(C)C)[C@@H]3[C@@H](O)[C@H]12.O=C(O)c1cc(S(=O)(=O)O)ccc1O` [Meclocycline sulfosalicylate]: the figures for the “percent growth inhibition of drug alone” value in assay [1] (7 µM) and in assay [1] (20 µM) were 2.09 ± 6.8% and 7.24 ± 1.1%, respectively. Moreover, the percent growth inhibition in assay [2] (setting [13]) is 10.3 ± 2.3%.

On to `CCCCCCCCCCCCCCCC[N+](C)(C)CCN(Cc1ccc(OC)cc1)c1ncccn1` [Thonzonium bromide], for which the “percent growth inhibition of drug alone” value in assay [1] (7 µM) is -1.94 ± 3.1%; in assay [1] (20 µM), 2.72 ± 1.4%. Besides, the percent growth inhibition in assay [2] (setting [13]) came to 98.2 ± 3.1%.
